# Reference: PubChem BioAssay (EPA / NIEHS)
# Active and inactive are the calls of the source. Rule for the calls: active = hit-call score of the fitted dose curve at least 0.9, where 1 is the maximum; inactive = score below 0.9.
# Assay: APR_HepG2_P-H2AX_72hr: Apredica 72-hour HepG2 Assay for H2AX Phosphorylation (AID 2282916);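 note: phospho-histone H2A.x immunostain intensity per cell marking DNA damage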
# Conditions: imaging, actives raise or lower the signal
# Procedure, shortened: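 Phospho-histone H2A.x immunofluorescence, multiplexed with Hoechst and c-Jun, quantified by high-content imaging. Compounds applied to HepG2 for 72 h across ten concentrations (0.39–200 uM, 0.5% DMSO), in duplicate; DMSO baseline.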
SMILES,outcome,AC50
CN1COCN(Cc2cnc(Cl)s2)C1=N[N+](=O)[O-],inactive,
O=C(O)c1cc(Oc2ccc(C(F)(F)F)cc2Cl)ccc1[N+](=O)[O-],inactive,
Nc1c(Cl)cc([N+](=O)[O-])cc1Cl,inactive,
CSc1nc(NC(C)C)nc(NC(C)C)n1,inactive,
COP(=O)(NC(C)=O)SC (stereo unspecified),inactive,
CCOP(=S)(OCC)OC(Cl)C(Cl)(Cl)Cl (stereo unspecified),inactive,
COc1cc(OC)nc(Sc2cccc(Cl)c2C(=O)O)n1,inactive,
CC1=NNC(=O)N(/N=C/c2cccnc2)C1,inactive,
CCC(=O)Nc1ccc(Cl)c(Cl)c1,inactive,
COc1cccc(C(=O)NN(C(=O)c2cc(C)cc(C)c2)C(C)(C)C)c1C,inactive,
CCCSP(=O)(OCC)Oc1ccc(Br)cc1Cl (stereo unspecified),inactive,
COc1ccc(C(=CC(=O)N2CCOCC2)c2ccc(Cl)cc2)cc1OC,inactive,
S=C1NCCN1,inactive,
CC(C)[C@H](C(=O)O[C@H](C#N)c1cccc(Oc2ccccc2)c1)c1ccc(Cl)cc1,inactive,
CCOP(=S)(OCC)Oc1ccc([N+](=O)[O-])cc1,inactive,
Nc1nc(N)nc(NC2CC2)n1,inactive,
CCCSP(=O)(OCC)SCCC,inactive,
FC(F)C(F)(F)OCC(Cn1cncn1)c1ccc(Cl)cc1Cl (stereo unspecified),,105 µM (active)

SMILES,outcome,AC50
CC1(C(=O)Nc2ccc(O)c(Cl)c2Cl)CCCCC1,inactive,
CN(C)[C@@H]1C(=O)C(C(N)=O)=C(O)[C@@]2(O)C(=O)C3=C(O)c4c(O)cccc4[C@@](C)(O)[C@H]3[C@H](O)[C@@H]12,inactive,
CNC(=O)Oc1cccc2c1OC(C)(C)O2,,97 µM (active)
CSC1=N[C@@](C)(c2ccccc2)C(=O)N1Nc1ccccc1,inactive,
CC(C)=CC1C(C(=O)OCN2C(=O)C3=C(CCCC3)C2=O)C1(C)C (stereo unspecified),inactive,
CC[C@H](C)[C@H]1O[C@]2(C=C[C@@H]1C)C[C@@H]1C[C@@H](C/C=C(\C)[C@@H](O[C@H]3C[C@H](OC)[C@@H](O[C@H]4C[C@H](OC)[C@@H](NC)[C@H](C)O4)[C@H](C)O3)[C@@H](C)/C=C/C=C3\CO[C@@H]4[C@H](O)C(C)=C[C@@H](C(=O)O1)[C@]34O)O2,inactive,
N#CSCSC#N,inactive,
COP(=O)(OC)C(O)C(Cl)(Cl)Cl (stereo unspecified),inactive,
Cc1ccn2nc(S(=O)(=O)Nc3c(F)cccc3F)nc2n1,inactive,
CCC(CC)Nc1c([N+](=O)[O-])cc(C)c(C)c1[N+](=O)[O-],inactive,
CCCCOC(=O)c1ccccc1C(=O)O,inactive,
CCCOc1nn(C(=O)NS(=O)(=O)c2ccccc2C(=O)OC)c(=O)n1C,inactive,
C[N+]1(C)CCCCC1,inactive,
CC(C)N(C(=O)SCC(Cl)=C(Cl)Cl)C(C)C,inactive,
CCOP(=S)(OCC)Oc1ccc2c(C)c(Cl)c(=O)oc2c1,,100 µM (active)
CCc1cccc(CC)c1N(COC)C(=O)CCl,inactive,
CCOC(=O)COc1cc(-c2nn(C)c(OC(F)F)c2Cl)c(F)cc1Cl,inactive,
CCOP(=O)(OCC)Oc1cc(C)nc(C(C)C)n1,inactive,
